In PubChem BioAssay:
This is one part of the list. Calls of active or inactive are those of the source.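 How the source made its calls, unless noted: active means under 65% GFP response relative to DMSO; inconclusive means yeast strain with under 70 measured events; inactive means the rest.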

What was measured:
[1] = yeast TOR reporter LAP4-GFP level changes – cell-based, second cherry pick, flow cytometry, confirmation (AID 2621;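 active means GFP signal as percent of the solvent control above about 150%, meaning raised reporter expression, limit read from the data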;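 further: ratio of well median GFP fluorescence to plate DMSO mean so 100% = DMSO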); settings: S. cerevisiae LAP4-GFP strain, 3 h, at 10 µM, stronger effect = higher value
[2] = TOR pathway reporter MEP2-GFP, hit retest – S. cerevisiae, flow cytometry GFP, second cherry picks, confirmation (AID 2622;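 active means GFP signal above 150% of the solvent control wells, that is a rise of more than half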;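 further: median channel GFP fluorescence of all gated yeast cells per well; ratio of median GFP to plate DMSO average so 100% = DMSO level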); settings: S. cerevisiae MEP2-GFP strain, 3 h, at 10 µM, stronger effect = higher value
[3] = retest of hits on RPL19A-GFP strain – cell-based, S. cerevisiae, flow cytometry, second cherry pick, confirmation (AID 2623); settings: 3 h, at 10 µM, stronger effect = lower value, 100% means same as DMSO wells;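 further: median GFP channel fluorescence per well over the all cells gate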
[4] = yeast TOR pathway CIT2-GFP reporter modulation – flow cytometry, second cherry pick, single plex, confirmation (AID 2624;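 active means GFP response vs DMSO above about 150%, limit read from the data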;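 further: median green fluorescence per well over all gated yeast cells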); settings: S. cerevisiae CIT2-GFP strain, 3 h, at 10 µM, stronger effect = higher value, DMSO control wells read 100%
[5] = yeast AGP1-GFP fluorescence change, single-dose confirmation – cell-based, flow cytometry, S. cerevisiae, cherry pick set 2 (AID 2643;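 active means over 150 percent of DMSO response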;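 further: median GFP channel fluorescence over all cells without mother daughter split; sample median GFP divided by mean DMSO control so 100% equals DMSO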); settings: S. cerevisiae AGP1-GFP strain, 3 h, at 10 µM, stronger effect = higher value
[6] = reduced mouse 2C T cell binding to pMHC/ICAM-1 vesicles – MLPCN validation set, flow cytometry, LFA-1/ICAM-1 modulator project, pilot screen (AID 2523;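 active means response below a set limit, under 55% cells CD8-positive and vesicle-bound, and CD8 cells' 90th-percentile brightness under 279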;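 on vesicle binding response: mean PE anti-B7-1 fluorescence of CD8+ cells relative to row control; 100% = QL9-loaded vesicles with DMSO vehicle in the same plate row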); settings: 2C mouse CD8+ T cells, at 7 µM, stronger effect = lower value; double positive events: measured here: CD8+/vesicle+ event percentage
[7] = target: Integrin beta-1 (Homo sapiens) + Integrin alpha-4 (Homo sapiens) (UniProt P13612+P05556); test: alpha4beta1 integrin LIBS antibody binding reduction – U937 cells, HUTS-21 mAb, flow cytometry, validation set, VLA-4 allosteric modulator project, pilot screen (AID 2674;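 active means inhibition above 50%, about 3 SD of the validation set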;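 further: antibody binding induced by the VLA-4 ligand LDV present at three times its Kd; 0% = LDV ligand with antibody and no compound and 100% = antibody without LDV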); settings: HUTS-21 LIBS mAb binding, at 6.7 µM, stronger effect = higher value, binding induced by LDV ligand
Integrin beta-1 (Homo sapiens) + Integrin alpha-4 (Homo sapiens), sequence (P05556 whole entry, looked up): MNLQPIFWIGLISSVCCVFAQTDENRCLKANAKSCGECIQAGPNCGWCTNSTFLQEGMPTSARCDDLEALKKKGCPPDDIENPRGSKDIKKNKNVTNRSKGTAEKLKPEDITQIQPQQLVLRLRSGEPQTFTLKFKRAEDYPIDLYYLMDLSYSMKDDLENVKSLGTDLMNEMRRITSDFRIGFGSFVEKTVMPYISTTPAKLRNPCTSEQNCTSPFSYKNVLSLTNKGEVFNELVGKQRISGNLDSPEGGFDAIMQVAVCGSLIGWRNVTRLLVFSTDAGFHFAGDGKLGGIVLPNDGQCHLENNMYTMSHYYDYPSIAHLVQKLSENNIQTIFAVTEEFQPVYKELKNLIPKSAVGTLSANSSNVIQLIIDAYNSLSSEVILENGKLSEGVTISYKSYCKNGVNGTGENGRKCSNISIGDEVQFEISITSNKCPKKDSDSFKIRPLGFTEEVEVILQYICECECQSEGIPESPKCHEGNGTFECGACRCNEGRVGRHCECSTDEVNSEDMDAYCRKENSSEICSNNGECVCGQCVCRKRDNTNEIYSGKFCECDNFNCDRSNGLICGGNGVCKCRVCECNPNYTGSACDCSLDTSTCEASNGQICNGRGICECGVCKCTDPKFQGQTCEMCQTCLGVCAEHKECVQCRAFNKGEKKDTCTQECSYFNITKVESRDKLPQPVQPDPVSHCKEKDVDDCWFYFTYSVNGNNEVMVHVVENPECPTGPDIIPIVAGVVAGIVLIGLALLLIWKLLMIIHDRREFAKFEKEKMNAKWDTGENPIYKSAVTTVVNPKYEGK
Integrin beta-1 (Homo sapiens) + Integrin alpha-4 (Homo sapiens), sequence (P13612 whole entry, looked up): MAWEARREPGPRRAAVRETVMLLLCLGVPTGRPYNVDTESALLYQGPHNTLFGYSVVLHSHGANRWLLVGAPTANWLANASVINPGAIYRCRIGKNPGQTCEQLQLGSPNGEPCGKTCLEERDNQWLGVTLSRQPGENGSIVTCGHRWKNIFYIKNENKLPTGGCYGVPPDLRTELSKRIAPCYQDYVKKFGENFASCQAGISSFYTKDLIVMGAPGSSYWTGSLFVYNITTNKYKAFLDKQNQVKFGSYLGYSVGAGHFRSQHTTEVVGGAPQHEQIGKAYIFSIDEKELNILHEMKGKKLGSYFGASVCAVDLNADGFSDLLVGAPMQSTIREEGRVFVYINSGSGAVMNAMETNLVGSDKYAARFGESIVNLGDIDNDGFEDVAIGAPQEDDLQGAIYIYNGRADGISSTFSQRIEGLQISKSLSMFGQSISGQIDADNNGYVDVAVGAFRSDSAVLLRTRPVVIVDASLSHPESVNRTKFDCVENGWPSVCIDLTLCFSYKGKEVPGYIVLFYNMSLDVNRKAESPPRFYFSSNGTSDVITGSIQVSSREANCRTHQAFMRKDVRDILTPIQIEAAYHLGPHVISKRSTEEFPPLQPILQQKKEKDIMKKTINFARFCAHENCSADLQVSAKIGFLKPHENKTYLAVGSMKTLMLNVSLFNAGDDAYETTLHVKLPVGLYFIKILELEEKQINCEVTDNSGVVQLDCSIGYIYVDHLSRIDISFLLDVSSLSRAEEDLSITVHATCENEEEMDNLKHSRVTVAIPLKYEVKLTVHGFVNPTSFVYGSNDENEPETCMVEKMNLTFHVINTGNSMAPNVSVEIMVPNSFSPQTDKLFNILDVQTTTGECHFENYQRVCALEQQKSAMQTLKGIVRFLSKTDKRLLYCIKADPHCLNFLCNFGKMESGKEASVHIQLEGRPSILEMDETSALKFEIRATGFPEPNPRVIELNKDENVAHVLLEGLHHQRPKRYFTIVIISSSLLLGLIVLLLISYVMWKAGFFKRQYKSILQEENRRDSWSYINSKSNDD

[8] = target: Beta-adrenergic receptor kinase 1 (Homo sapiens) (UniProt P25098); test: GRK2 binders displacing RNA aptamer, biochemical, validation, human GRK2, bead flow cytometry (AID 488806;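 active means aptamer binding inhibition above 30%, about 3 SD of noise from non-fluorescent compounds; inactive means inhibition at or below 30%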); settings: bead-bound GRK2, FAM-aptamer displacement, at 10 µM, stronger effect = higher value
Beta-adrenergic receptor kinase 1 (Homo sapiens), sequence (P25098 whole entry, looked up): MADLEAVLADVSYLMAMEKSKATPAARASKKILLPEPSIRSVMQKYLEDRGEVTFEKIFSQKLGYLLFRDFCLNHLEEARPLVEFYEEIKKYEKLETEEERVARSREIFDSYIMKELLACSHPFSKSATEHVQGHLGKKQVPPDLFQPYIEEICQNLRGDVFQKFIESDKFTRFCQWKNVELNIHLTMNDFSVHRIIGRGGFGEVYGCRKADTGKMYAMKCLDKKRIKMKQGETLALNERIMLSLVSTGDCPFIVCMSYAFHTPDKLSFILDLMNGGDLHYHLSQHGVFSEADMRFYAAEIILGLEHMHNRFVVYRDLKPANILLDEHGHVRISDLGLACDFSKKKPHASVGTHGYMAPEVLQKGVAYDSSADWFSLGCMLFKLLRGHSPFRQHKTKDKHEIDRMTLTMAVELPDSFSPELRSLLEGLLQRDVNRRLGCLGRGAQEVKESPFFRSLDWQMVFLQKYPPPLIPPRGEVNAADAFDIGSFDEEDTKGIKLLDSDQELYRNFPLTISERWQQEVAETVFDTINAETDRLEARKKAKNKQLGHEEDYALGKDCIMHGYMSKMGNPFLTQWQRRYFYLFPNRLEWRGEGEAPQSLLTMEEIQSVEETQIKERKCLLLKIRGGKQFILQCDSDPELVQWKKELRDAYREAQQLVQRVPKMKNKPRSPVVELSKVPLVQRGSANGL

[9] = target: Beta-2 adrenergic receptor (Homo sapiens) (UniProt P07550); test: agonist-induced loss of surface beta2AR – cell-based, FAP fluorogen, flow cytometry, validation set, pilot screen (AID 504459;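 active means percent response above 42, roughly 3 SD of non-fluorescent test compounds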;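 further: agonist-driven loss of surface beta2AR via internalization measured by FAP dye flow cytometry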); settings: Am2.2-beta2AR cells, at 10 µM, stronger effect = higher value
Beta-2 adrenergic receptor (Homo sapiens), sequence (P07550 whole entry, looked up): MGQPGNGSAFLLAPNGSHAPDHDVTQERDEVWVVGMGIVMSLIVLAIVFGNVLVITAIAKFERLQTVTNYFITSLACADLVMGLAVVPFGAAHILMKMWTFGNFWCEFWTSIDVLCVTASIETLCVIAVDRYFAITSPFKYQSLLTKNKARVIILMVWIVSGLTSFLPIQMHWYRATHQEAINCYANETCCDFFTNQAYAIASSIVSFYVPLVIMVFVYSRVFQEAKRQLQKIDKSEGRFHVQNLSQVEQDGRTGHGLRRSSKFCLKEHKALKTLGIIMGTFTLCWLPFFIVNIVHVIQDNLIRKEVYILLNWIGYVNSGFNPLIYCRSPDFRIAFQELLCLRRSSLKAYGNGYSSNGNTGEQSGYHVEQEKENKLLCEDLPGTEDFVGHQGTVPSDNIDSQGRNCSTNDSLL

[10] = target: AP-2 complex subunit beta (Homo sapiens) (UniProt P63010); test: beta-arrestin/AP2 interaction blockers – biochemical, validation set, GST-AP2 beads, flow cytometry, pilot screen (AID 504541;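 active means inhibition above 54%, about 3 SD of non-fluorescent compounds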;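 further: AP2 carries R879A mutation and is captured from E. coli lysate; bead-bound FITC arrestin peptide fluorescence measuring arrestin peptide binding to AP2; 0% = DMSO wells and 100% = excess unlabeled arrestin peptide control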); settings: FITC arrestin peptide, at 10 µM, stronger effect = higher value, AP2 beta2 appendage fragment, R879A mutant
AP-2 complex subunit beta (Homo sapiens), sequence (P63010 whole entry, looked up, the tested form may be a part, one chain of several): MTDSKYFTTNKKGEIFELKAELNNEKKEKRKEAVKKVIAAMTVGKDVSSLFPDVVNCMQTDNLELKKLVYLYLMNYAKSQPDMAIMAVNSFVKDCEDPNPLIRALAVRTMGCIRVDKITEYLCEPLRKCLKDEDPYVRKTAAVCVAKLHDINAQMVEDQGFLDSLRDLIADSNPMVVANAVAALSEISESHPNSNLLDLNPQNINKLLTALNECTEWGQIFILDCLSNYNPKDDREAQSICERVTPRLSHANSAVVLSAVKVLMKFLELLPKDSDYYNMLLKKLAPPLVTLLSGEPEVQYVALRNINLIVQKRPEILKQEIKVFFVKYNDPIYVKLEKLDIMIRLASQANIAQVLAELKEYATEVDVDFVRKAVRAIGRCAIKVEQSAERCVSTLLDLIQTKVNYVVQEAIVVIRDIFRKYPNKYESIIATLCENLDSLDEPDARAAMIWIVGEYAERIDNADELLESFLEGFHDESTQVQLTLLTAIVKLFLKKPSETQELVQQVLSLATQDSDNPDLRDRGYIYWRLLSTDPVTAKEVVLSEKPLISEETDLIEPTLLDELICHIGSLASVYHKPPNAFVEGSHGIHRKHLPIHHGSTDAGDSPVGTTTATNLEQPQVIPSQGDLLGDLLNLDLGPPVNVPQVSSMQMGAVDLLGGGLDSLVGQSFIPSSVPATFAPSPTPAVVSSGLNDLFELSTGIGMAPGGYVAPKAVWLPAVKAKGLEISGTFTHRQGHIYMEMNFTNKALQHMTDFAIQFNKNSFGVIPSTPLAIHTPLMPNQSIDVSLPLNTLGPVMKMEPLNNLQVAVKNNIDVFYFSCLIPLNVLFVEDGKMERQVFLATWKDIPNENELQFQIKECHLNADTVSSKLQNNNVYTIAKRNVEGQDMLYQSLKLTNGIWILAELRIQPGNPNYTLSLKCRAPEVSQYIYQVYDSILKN

[11] = cytosolic pH regulators acting via V-ATPase – S. cerevisiae, pHLuorin, HTS validation (AID 504600; in the data active means response above about 15%;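 further: plate controls were DMSO for no effect and reference compound for full effect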); settings: V-ATPase proton transport, at 10 µM, stronger effect = higher value
[12] = test system: anti-desmoglein-3 scFv antibody binding to human DSG3; test: blockers of pathogenic pemphigus antibody–desmoglein-3 binding – biochemical, validation compound set, bead-based, flow cytometry, pilot screen (AID 588368;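 active means binding below the plate cutoff, the plate median minus 3 SD, with a reading above zero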;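 further: signal is the median channel fluorescence of bead-bound GFP antibody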); settings: Protein G beads, DSG3-Fc, scFv-GFP binding, at 10 µM, stronger effect = lower value
[13] = Nile Red efflux blockade in pump-expressing yeast – validation compound set, multiplex, phenotypic, pilot screen (AID 588506;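 active means efflux inhibition above 0.42, the validation set average plus 4 SD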;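 further: Nile Red retained in cells so higher fluorescence means more efflux inhibition; 0 = negative control wells and 1 = enniatin B 25 µM full block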); settings: S. cerevisiae pump-expressing triplex, Nile Red efflux flow cytometry; at 10 µM; stronger effect = higher value; the pumps come from Candida albicans
[14] = target: ATP-binding cassette sub-family B member 6 (Homo sapiens) (UniProt Q9NP58); test: blockers of ABCB6-driven porphyrin uptake – K562-ABCB6 cells, flow cytometry, validation set, pilot screen (AID 588550;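 active means inhibition above the screen-wide mean plus 3 SD, about 51%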;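 further: 0% = DMSO wells and 100% = benzethonium chloride 70 µM positive control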); settings: K562-ABCB6 porphyrin accumulation, 1 h, at 10 µM, stronger effect = higher value
ATP-binding cassette sub-family B member 6 (Homo sapiens), sequence (Q9NP58 whole entry, looked up): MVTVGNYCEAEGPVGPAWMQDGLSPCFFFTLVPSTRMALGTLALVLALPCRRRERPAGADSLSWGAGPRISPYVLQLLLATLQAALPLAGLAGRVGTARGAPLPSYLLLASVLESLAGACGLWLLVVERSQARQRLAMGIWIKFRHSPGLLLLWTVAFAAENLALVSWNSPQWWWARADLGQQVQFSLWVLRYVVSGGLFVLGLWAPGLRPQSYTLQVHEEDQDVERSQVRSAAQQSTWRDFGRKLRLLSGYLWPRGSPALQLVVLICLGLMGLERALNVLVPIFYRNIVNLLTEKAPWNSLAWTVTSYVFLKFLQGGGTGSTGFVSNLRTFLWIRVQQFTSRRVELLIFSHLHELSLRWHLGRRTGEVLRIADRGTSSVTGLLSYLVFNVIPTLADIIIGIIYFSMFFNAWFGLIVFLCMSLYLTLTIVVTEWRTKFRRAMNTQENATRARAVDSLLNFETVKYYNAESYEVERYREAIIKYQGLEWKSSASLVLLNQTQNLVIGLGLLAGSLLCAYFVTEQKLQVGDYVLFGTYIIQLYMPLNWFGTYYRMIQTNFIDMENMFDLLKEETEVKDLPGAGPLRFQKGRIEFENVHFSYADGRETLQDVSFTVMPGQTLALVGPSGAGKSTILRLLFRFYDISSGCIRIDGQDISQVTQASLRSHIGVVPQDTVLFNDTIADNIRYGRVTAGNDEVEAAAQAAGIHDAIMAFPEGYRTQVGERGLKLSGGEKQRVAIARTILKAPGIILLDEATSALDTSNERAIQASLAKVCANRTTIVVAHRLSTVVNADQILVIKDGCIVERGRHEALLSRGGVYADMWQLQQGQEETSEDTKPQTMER

[15] = AML differentiation inducers, ER-HoxA9 marrow cells – cell-based, GFP/MAC1 double positive, flow cytometry, validation set, primary screen (AID 588685;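 active means differentiation response of at least 50%, scaled between solvent and reference control, from cells with both markers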;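 further: compound exposure lasts four days before antibody staining and flow analysis; 0% = DMSO wells and 100% = 5 µM fulvestrant positive control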); settings: stronger effect = higher value, normalized: vehicle 0, fulvestrant 100
[16] = green-channel fluorescence artefact in S. cerevisiae – s288c strain, artefact control for yeast TOR pathway GFP screen, dose response (AID 2757;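 active means fluorescence span over the dose series, or activity score, above about 33, limit read from the data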;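 further: thousands of bead-calibrated equivalent soluble fluorophore molecules from median cell fluorescence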); settings: 520 nm autofluorescence, flow cytometry, 3 h, at 33 µM, stronger effect = higher value, zero means same as solvent-only cells
[17] = calorie-restriction mimetic ROS inhibitors, yeast – validation compound set, pilot screen (AID 2706;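 active means superoxide response below 65% of plate, a cut near 3 SD across the whole screen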;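 further: yeast exposed to compound for one week at 30 degrees C before staining; 100% = mean of all compound wells on the same plate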); settings: S. cerevisiae aging, superoxide DHE fluorescence; at 10 µM, stronger effect = lower value

O=C(COc1cccnc1[N+](=O)[O-])Nc1ccc(Cl)cc1F
inactive: GFP response vs DMSO [1] 99.2% | GFP response vs DMSO [2] 101% | GFP response vs DMSO [3] 99.5% | GFP response vs DMSO [4] 103% | percent response vs DMSO [5] 97.4%

CCOc1ccccc1C(=O)NCCC(=O)O
60.3%: double positive events [6]
inactive: vesicle binding response [6] 64.9% | inhibition [7] -17.1% | aptamer binding inhibition [8] 1% | response [9] 12.6% | inhibition [10] 19.4% | response [11] 1.48% | binding (% of control) [12] 105% | inhibition [14] 13% | differentiation response [15] 16.9%
active: efflux inhibition (fraction of control) [13] 0.92

COc1ccc(CCNC(=O)CS(=O)(=O)Cc2nc(-c3ccc(C)cc3)oc2C)cc1OC
inactive: GFP response vs DMSO [1] 103% | GFP response vs DMSO [2] 99.6% | GFP response vs DMSO [3] 95.5% | GFP response vs DMSO [4] 100% | percent response vs DMSO [5] 101%

COc1ccc(C2(C)ON(c3ccccc3C(F)(F)F)C2=O)cc1 (stereo not drawn)
inactive: GFP response vs DMSO [1] 113% | GFP response vs DMSO [2] 103% | GFP response vs DMSO [3] 100% | GFP response vs DMSO [4] 100% | percent response vs DMSO [5] 101% | fluorescence change (kMESF span) [16] 0.5

C#CCOCCOCCOCCNc1nc(N2CCN(C(=O)CCCCCCCCCCNC(=O)[C@H](CCCCN)n3cc(C)nn3)CC2)nc(N2CCN(C(=O)CCCCCCCCCCNC(=O)[C@H](CO)n3cc(CCCSC)nn3)CC2)n1
inactive: GFP response vs DMSO [1] 109% | GFP response vs DMSO [2] 119% | GFP response vs DMSO [3] 97.6% | GFP response vs DMSO [4] 110% | percent response vs DMSO [5] 104%

Oc1ccc(Cl)cc1Cc1cc(Cl)ccc1O
63.4%: double positive events [6]
inactive: vesicle binding response [6] 194% | superoxide response (% of plate) [17] 110% | aptamer binding inhibition [8] 3% | response [9] 17.5% | inhibition [10] 24.9% | response [11] 0.73% | binding (% of control) [12] 108% | efflux inhibition (fraction of control) [13] -0.04 | inhibition [14] 11% | differentiation response [15] 4.2%

CCCCNc1c(-c2cccc(Sc3ccc(OC)cc3)c2)nc2ccccn12
inactive: GFP response vs DMSO [1] 138% | GFP response vs DMSO [2] 129% | GFP response vs DMSO [3] 92.7% | GFP response vs DMSO [4] 120% | percent response vs DMSO [5] 90.6%

COc1ccc(S(=O)(=O)N2CCN(C(=O)COc3ccc4c(C)cc(=O)oc4c3)CC2)cc1
inactive: inhibition [7] 3.67% | superoxide response (% of plate) [17] 96.9% | aptamer binding inhibition [8] -1% | response [9] 11.5% | inhibition [10] -2.78% | response [11] 0.22% | binding (% of control) [12] 103% | efflux inhibition (fraction of control) [13] 0.3 | inhibition [14] -3% | differentiation response [15] 4%
90%: double positive events [6]

Cc1ccc(S/C(=N\S(=O)(=O)c2ccc(Cl)cc2)c2ccccc2)cc1
inactive: GFP response vs DMSO [1] 101% | GFP response vs DMSO [2] 105% | GFP response vs DMSO [3] 98% | GFP response vs DMSO [4] 107% | percent response vs DMSO [5] 99.1%

Cc1cc(C)c2nc3nc(C)cc(C)c3c(N)c2c1
inactive: GFP response vs DMSO [1] 99% | GFP response vs DMSO [2] 103% | GFP response vs DMSO [3] 76.7% | GFP response vs DMSO [4] 93.9% | percent response vs DMSO [5] 75.9%

COc1cccc(/C=N/Nc2ncc(C(F)(F)F)cc2Cl)c1O
active: GFP response vs DMSO [1] 200%
inactive: GFP response vs DMSO [2] 143% | GFP response vs DMSO [3] 102% | GFP response vs DMSO [4] 132% | percent response vs DMSO [5] 86.2% | fluorescence change (kMESF span) [16] 1.52

COc1ccc(C)cc1NC(=O)CSc1nc(SC)ns1
inactive: GFP response vs DMSO [1] 97.2% | GFP response vs DMSO [2] 97.8% | GFP response vs DMSO [3] 100% | GFP response vs DMSO [4] 102% | percent response vs DMSO [5] 100%

O=C(Nc1nnc(-c2ccc(Cl)cc2)o1)c1ccccc1Br
active: GFP response vs DMSO [1] 174%
inactive: GFP response vs DMSO [2] 120% | GFP response vs DMSO [3] 99.6% | GFP response vs DMSO [4] 133% | percent response vs DMSO [5] 95.3% | fluorescence change (kMESF span) [16] 0.5

COC(=O)C[n+]1cccc2ccccc21
inactive: GFP response vs DMSO [1] 106% | GFP response vs DMSO [2] 103% | GFP response vs DMSO [3] 100% | GFP response vs DMSO [4] 118% | percent response vs DMSO [5] 105%

COc1ccc2nc(N3CCN(C(=O)c4ccc([N+](=O)[O-])o4)CC3)sc2c1
inactive: GFP response vs DMSO [3] 87% | percent response vs DMSO [5] 87.3%
active: GFP response vs DMSO [1] 252% | GFP response vs DMSO [2] 255% | GFP response vs DMSO [4] 243%

CCn1c(=N)c(C(=O)NC)cc2c(=O)n3cccc(C)c3nc21
active: efflux inhibition (fraction of control) [13] 1.08
inactive: vesicle binding response [6] 26.6% | inhibition [7] -8.75% | aptamer binding inhibition [8] 2% | response [9] -15.1% | response [11] -34.5% | binding (% of control) [12] 108% | inhibition [14] 5% | differentiation response [15] 24.7%
55.2%: double positive events [6]

CN(Cc1ccccc1)C(=O)C(=O)c1cn(CC(=O)N2CCCC2)c2ccccc12
inactive: GFP response vs DMSO [1] 103% | GFP response vs DMSO [2] 96.1% | GFP response vs DMSO [3] 95% | GFP response vs DMSO [4] 103% | percent response vs DMSO [5] 98.3%

Clc1cccc(CN2COc3c(cc(Cl)c4cccnc34)C2)c1
inactive: GFP response vs DMSO [1] 127% | GFP response vs DMSO [2] 130% | GFP response vs DMSO [3] 101% | GFP response vs DMSO [4] 95% | percent response vs DMSO [5] 95.3% | fluorescence change (kMESF span) [16] 1.92

Cc1ccc2nc(N(CCN(C)C)C(=O)C3=COCCO3)sc2c1
inactive: GFP response vs DMSO [1] 102% | GFP response vs DMSO [2] 105% | GFP response vs DMSO [3] 98.9% | GFP response vs DMSO [4] 103% | percent response vs DMSO [5] 104%

CCN1/C(=C/c2ccc3ccc(C)cc3[n+]2CC)Sc2ccccc21
inactive: GFP response vs DMSO [3] 136%
active: GFP response vs DMSO [1] 392% | GFP response vs DMSO [2] 1240% | GFP response vs DMSO [4] 1630% | percent response vs DMSO [5] 203%

O=C(NCCN1CCOCC1)c1ccc(Cl)cc1
active: efflux inhibition (fraction of control) [13] 1.05
64.3%: double positive events [6]
inactive: vesicle binding response [6] 168% | inhibition [7] -16% | aptamer binding inhibition [8] -1% | response [9] 15.8% | inhibition [10] 23.5% | response [11] -22.3% | binding (% of control) [12] 105% | inhibition [14] 14% | differentiation response [15] 15.9%
